Here are results for seven compounds from ChEMBL document CHEMBL1961873, “Compounds: GSK PKIS; Assays: Nanosyn kinase panel” (2012).

The inhibition is the drop in the measured response relative to a control, in per cent.

Experiment [1] concerns the target T1, Serine/threonine-protein kinase DCLK2 (Homo sapiens) (UniProt Q8N568).
T1 sequence (whole entry): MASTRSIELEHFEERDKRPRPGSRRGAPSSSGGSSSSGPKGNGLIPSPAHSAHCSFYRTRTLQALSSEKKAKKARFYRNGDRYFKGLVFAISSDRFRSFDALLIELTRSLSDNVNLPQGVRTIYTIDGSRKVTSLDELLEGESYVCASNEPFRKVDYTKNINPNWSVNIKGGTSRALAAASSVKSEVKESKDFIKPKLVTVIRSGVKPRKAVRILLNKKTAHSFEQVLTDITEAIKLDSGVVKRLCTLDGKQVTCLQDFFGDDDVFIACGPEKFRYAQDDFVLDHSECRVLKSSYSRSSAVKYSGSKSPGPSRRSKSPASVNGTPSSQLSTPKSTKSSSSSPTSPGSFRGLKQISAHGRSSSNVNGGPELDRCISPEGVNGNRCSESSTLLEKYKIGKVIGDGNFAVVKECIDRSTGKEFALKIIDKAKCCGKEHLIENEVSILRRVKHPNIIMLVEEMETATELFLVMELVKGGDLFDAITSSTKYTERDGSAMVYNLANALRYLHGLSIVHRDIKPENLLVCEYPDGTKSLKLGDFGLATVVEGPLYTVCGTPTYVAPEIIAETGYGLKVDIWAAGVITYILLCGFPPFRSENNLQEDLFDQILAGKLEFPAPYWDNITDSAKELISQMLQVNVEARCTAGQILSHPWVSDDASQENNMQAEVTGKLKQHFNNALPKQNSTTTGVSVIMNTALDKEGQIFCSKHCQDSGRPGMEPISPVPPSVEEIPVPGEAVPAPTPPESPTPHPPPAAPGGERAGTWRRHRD
Conditions: at 0.1 µM.

For experiment [2], the target named is T1, Serine/threonine-protein kinase DCLK2 (Homo sapiens). The note with it: at 1 µM.
The target in experiment [3] is MAP kinase-activated protein kinase 2 (Homo sapiens) (UniProt P49137). Conditions: at 0.1 µM.
Chain of MAP kinase-activated protein kinase 2 (Homo sapiens) (P49137 whole entry, looked up): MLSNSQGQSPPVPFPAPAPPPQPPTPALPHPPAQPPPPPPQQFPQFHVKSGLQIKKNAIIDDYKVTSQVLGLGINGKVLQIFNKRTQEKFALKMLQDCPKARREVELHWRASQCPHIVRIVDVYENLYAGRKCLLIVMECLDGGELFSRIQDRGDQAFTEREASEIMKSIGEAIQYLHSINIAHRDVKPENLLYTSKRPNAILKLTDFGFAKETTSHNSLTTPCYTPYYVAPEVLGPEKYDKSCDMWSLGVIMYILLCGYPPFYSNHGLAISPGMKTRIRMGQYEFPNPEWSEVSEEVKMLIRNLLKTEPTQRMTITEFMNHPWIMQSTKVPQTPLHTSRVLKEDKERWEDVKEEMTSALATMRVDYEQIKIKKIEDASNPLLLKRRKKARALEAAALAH
The target is the same in experiment [4]. The note with it: at 1 µM.
The target of experiment [5] is MAP kinase-activated protein kinase 3 (Homo sapiens) (UniProt Q16644). Conditions: at 0.1 µM.
For experiment [6] the target is unchanged. Conditions: at 1 µM.
For experiment [7], the target named is Serine/threonine-protein kinase MARK1 (Homo sapiens) (UniProt Q9P0L2). Conditions: at 0.1 µM.
Experiment [8] shares this target. Conditions: at 1 µM.
In experiment [9] the target is MAP/microtubule affinity-regulating kinase 3 (Homo sapiens) (UniProt P27448). The note with it: at 0.1 µM.
Chain of MAP/microtubule affinity-regulating kinase 3 (Homo sapiens) (P27448 whole entry, looked up): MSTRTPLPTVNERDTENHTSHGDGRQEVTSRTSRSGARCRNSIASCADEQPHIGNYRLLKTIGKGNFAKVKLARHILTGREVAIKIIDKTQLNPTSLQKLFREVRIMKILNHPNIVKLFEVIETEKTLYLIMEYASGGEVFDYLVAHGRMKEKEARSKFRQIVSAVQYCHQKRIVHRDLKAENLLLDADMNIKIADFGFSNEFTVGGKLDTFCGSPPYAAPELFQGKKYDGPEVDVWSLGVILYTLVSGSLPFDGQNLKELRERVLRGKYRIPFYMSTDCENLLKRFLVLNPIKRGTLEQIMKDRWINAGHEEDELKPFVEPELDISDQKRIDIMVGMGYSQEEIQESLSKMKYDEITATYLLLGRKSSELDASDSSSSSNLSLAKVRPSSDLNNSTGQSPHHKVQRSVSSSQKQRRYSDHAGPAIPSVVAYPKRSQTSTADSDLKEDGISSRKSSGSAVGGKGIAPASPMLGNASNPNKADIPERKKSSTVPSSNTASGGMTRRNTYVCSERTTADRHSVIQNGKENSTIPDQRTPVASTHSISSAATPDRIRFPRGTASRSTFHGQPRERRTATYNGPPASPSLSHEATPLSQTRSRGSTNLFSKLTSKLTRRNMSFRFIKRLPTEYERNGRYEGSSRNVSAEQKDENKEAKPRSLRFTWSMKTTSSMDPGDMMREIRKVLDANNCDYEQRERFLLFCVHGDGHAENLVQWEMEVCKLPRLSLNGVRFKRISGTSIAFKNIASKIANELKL
Experiment [10] has the same target. The note with it: at 1 µM.
Experiment [11] deals with T2, MAP/microtubule affinity-regulating kinase 4 (Homo sapiens) (UniProt Q96L34).
T2 sequence (whole entry): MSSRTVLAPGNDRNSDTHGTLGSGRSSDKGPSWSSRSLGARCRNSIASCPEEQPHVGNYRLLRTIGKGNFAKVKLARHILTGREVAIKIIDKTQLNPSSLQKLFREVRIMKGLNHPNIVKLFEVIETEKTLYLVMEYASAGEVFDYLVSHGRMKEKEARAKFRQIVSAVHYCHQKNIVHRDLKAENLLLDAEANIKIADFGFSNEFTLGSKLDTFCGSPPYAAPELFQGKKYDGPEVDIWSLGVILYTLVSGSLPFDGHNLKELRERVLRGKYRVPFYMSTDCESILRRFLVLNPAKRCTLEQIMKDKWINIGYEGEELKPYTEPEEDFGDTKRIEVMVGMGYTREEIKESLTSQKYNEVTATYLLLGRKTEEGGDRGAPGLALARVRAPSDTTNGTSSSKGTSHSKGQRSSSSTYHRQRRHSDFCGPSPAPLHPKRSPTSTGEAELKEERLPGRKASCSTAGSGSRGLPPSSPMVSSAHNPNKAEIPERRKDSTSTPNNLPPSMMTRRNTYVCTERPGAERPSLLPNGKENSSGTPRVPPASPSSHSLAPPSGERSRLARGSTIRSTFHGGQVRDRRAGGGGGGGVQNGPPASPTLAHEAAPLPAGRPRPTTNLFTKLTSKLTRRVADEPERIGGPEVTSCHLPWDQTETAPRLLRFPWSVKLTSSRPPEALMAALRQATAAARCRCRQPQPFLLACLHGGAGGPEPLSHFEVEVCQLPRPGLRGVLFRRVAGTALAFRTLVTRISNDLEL
Conditions: at 0.1 µM.

Experiment [12] concerns the target T2, MAP/microtubule affinity-regulating kinase 4 (Homo sapiens). The note with it: at 1 µM.
Experiment [13] deals with Maternal embryonic leucine zipper kinase (Homo sapiens) (UniProt Q14680). Conditions: at 0.1 µM.
Chain of Maternal embryonic leucine zipper kinase (Homo sapiens) (Q14680 whole entry, looked up): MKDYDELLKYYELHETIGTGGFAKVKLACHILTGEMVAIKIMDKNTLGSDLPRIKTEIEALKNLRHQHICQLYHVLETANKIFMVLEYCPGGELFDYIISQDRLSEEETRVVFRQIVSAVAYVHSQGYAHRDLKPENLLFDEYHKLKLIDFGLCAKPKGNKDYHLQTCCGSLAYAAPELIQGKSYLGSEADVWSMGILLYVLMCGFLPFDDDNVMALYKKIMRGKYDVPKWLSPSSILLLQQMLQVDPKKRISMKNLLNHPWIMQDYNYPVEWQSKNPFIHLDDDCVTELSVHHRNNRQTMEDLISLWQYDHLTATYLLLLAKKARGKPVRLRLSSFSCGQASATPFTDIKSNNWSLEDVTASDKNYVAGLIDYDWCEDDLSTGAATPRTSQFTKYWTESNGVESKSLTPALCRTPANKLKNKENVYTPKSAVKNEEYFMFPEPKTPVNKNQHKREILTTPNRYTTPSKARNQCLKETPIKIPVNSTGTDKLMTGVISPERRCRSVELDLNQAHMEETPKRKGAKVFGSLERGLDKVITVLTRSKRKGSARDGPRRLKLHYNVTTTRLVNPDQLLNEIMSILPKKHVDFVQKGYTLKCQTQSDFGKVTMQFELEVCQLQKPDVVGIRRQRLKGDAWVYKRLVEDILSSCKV
Experiment [14] has the same target. The note with it: at 1 µM.
Experiment [15] has as its target MAP kinase-interacting serine/threonine-protein kinase 1 (Homo sapiens) (UniProt Q9BUB5). Conditions: at 0.1 µM.
For experiment [16] the target is unchanged. Conditions: at 1 µM.
In experiment [17] the target is MAP kinase-interacting serine/threonine-protein kinase 2 (Homo sapiens) (UniProt Q9HBH9). Conditions: at 0.1 µM.
Chain of MAP kinase-interacting serine/threonine-protein kinase 2 (Homo sapiens) (Q9HBH9 whole entry, looked up): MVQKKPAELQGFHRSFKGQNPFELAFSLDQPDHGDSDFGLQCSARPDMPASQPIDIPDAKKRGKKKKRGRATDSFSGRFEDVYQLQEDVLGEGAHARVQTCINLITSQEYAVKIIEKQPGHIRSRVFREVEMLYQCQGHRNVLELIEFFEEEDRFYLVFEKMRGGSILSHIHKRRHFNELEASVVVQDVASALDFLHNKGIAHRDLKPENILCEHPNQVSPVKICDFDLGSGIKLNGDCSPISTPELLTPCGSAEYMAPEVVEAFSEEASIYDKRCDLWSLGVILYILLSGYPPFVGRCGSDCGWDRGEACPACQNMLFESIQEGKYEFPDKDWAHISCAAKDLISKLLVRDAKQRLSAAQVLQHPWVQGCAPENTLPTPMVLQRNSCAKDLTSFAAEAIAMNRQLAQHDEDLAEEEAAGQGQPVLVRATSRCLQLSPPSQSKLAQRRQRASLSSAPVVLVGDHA
For experiment [18] the target is unchanged. Conditions: at 1 µM.
Experiment [19] deals with Serine/threonine-protein kinase MARK2 (Homo sapiens) (UniProt Q7KZI7). The note with it: at 0.1 µM.
Chain of Serine/threonine-protein kinase MARK2 (Homo sapiens) (Q7KZI7 whole entry): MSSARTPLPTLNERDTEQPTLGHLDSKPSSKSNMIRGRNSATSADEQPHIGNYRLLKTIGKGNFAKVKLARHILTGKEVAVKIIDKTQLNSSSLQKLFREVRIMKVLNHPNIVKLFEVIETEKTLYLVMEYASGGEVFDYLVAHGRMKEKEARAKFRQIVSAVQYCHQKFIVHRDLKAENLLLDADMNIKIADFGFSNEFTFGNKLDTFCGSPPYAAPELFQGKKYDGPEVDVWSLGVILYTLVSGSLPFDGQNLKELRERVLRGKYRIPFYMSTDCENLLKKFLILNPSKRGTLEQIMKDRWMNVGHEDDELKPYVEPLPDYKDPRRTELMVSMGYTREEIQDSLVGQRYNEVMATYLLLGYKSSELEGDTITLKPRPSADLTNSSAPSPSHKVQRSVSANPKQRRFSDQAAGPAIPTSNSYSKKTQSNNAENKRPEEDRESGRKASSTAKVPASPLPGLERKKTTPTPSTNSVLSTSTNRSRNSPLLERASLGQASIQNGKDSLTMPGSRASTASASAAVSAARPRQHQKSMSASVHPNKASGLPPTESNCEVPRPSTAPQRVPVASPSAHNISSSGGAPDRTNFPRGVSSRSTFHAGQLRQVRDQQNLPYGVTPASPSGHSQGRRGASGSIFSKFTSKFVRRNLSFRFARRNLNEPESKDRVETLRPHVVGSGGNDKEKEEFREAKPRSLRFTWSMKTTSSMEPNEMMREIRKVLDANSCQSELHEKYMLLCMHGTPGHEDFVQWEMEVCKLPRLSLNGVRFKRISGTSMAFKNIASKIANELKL
The target of experiment [20] is Death-associated protein kinase 1 (Homo sapiens) (UniProt P53355). Conditions: at 1 µM.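 Note: each value is a mean inhibition figure.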
Chain of Death-associated protein kinase 1 (Homo sapiens) (P53355 whole entry, looked up): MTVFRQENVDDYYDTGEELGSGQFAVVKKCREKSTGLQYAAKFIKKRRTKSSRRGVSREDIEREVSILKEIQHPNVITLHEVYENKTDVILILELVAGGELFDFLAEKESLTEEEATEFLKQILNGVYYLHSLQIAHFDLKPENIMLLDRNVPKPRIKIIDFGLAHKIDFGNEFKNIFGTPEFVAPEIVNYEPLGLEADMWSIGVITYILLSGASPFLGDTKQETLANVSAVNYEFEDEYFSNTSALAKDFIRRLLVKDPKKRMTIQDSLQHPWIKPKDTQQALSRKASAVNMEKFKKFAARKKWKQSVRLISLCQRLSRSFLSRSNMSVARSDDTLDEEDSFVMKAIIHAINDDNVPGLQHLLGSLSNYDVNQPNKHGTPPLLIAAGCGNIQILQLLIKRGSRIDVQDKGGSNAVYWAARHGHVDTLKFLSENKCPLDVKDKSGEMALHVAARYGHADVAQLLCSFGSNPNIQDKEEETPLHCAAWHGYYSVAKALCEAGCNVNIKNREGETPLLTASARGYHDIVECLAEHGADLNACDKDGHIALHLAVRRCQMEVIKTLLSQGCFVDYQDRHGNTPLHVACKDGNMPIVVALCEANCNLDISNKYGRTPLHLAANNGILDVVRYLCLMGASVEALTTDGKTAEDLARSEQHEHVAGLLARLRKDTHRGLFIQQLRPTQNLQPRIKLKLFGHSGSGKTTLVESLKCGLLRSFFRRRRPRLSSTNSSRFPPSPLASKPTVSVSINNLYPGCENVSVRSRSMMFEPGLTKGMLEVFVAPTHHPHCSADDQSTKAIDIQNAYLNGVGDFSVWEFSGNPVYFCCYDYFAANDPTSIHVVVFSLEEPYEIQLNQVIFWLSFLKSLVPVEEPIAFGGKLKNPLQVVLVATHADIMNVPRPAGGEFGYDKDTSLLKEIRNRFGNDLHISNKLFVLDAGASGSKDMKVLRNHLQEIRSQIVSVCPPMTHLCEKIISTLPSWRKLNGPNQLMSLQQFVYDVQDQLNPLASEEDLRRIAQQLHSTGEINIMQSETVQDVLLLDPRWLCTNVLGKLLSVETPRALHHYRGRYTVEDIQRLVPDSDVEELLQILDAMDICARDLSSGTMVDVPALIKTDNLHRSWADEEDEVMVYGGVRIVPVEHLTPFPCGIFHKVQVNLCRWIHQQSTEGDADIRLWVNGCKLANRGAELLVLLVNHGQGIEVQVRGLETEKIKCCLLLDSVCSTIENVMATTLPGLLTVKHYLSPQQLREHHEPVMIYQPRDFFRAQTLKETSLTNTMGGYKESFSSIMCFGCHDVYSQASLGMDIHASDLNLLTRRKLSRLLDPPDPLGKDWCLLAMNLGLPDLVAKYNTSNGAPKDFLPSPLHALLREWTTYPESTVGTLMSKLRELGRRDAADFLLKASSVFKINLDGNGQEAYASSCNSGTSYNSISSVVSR

Chain of MAP kinase-interacting serine/threonine-protein kinase 1 (Homo sapiens) (Q9BUB5 whole entry, looked up): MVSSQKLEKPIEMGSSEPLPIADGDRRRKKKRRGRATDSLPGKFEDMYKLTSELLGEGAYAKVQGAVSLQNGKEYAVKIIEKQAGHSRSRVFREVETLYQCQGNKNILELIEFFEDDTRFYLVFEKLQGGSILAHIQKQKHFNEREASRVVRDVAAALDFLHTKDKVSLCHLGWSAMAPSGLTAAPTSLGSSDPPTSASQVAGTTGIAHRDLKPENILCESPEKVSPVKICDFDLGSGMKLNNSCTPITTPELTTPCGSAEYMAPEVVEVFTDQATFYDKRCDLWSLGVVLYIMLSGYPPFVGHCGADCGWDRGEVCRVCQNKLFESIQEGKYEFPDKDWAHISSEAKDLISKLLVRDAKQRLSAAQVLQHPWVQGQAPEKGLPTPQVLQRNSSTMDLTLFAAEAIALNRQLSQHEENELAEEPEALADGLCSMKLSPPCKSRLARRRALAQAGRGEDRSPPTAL

For `CS(=O)(=O)CCNCc1ccc(-c2ccc3ncnc(Nc4ccc(OCc5ccccc5)c(Cl)c4)c3c2)o1`, the inhibition in experiment [1] is -1.35%; in [2] it was 3.26%; in experiment [3], -3.32%; in experiment [4] it was -3.36%; in experiment [5] it was -5.03%; in experiment [6] it was -4.68%. Moreover, the inhibition worked out at 0.39% in [7]; 1.89% in experiment [8]; 0.63% in experiment [9]; 1.81% in [10]; 0.94% in experiment [11]; 1.91% in experiment [12]. In addition, the inhibition in experiment [13] was 2.31%; in [14] it was 3.16%; in experiment [15] it was 2.34%; in [16], 6.26%; in experiment [17], 1.96%; in experiment [18] it was 9.71%. The inhibition in [19] is 0.91%.
In the case of `O=C1NC(=O)C(c2ccccc2Cl)=C1Nc1cccc(O)c1`, the inhibition was 3.55% in experiment [20]; -0.07% in experiment [1]; 1.16% in experiment [2]; 1.27% in [3]; 1.05% in experiment [4]; 1.45% in [5]. Further, the inhibition in experiment [6] is 1.77%; in [7], 1.97%; in experiment [8], 8.19%; in [9], 1.72%; in experiment [10], 13.6%; in experiment [11], 0.9%. The inhibition came to 8.27% in [12]; 1.6% in experiment [13]; 4.56% in experiment [14]; 0.62% in experiment [15]; 2.78% in experiment [16]; 0.71% in experiment [17]. The inhibition in [18] is 0.58%; in experiment [19], 1.47%.
Regarding `Cc1ccc(C(=O)NC2CCCCC2)cc1-c1ccc(C(=O)NCC2CC2)cc1`, the inhibition in experiment [20] worked out at 5.32%; in [1], 3.45%; in experiment [3] it was 0.37%; in experiment [4], 0.95%; in experiment [5], 1.78%; in experiment [6], 4.53%. Besides, the inhibition came out at 1.97% in [7]; 0.65% in [8]; 3.7% in [9]; 2.82% in experiment [10]; 1.51% in experiment [11]; 1.5% in experiment [12]. Besides, the inhibition in experiment [13] was 1.92%; in [14], 2.41%; in [15], 1.78%; in experiment [16] it was 2.58%; in [17], 0.32%; in [18], -0.44%. Moreover, the inhibition in experiment [19] was found to be 0.34%.
For `COc1ccc(-c2nn3ncccc3c2-c2ccnc(Nc3ccc(Cl)c(C(F)(F)F)c3)n2)cc1`, the inhibition is 2.18% in experiment [20]; 1.74% in [1]; 1.23% in [3]; 0.64% in experiment [4]; 4.41% in experiment [5]; 17.4% in experiment [6]. The inhibition in experiment [7] was 2.21%; in [8], 2.97%; in experiment [9] it was -0.96%; in [10], 6.57%; in experiment [11] it was 0.48%; in experiment [12], 0.08%. Further, the inhibition was 0.2% in experiment [13]; 4.8% in experiment [14]; -1.04% in experiment [15]; 5.69% in [16]; 1.9% in [17]; 2.43% in experiment [18]. In [19], the inhibition is -0.27%.
As to `CCn1c(-c2nonc2N)nc2c(C#CC(C)(C)O)nc(CN3CCCC3)cc21`, the inhibition is -0.31% in experiment [20]; 6.66% in experiment [1]; -1.42% in experiment [2]; -0.49% in experiment [3]; -0.42% in experiment [4]; -1.48% in experiment [5]. Besides, the inhibition in [6] was -0.59%; in [7] it was 4.99%; in [8], 12%; in experiment [9] it was 4.42%; in experiment [10], 15.4%; in experiment [11], 3.5%. The inhibition in experiment [12] is 7.13%; in experiment [13], 1.68%; in experiment [14] it was 5.55%; in [15], -0.28%; in [16] it was 0.88%; in experiment [17], -0.06%. In addition, the inhibition in [18] amounted to 1.84%; in [19], 3.94%.
As to `COc1cc2ncn(-c3cc(OCc4ccccc4C(F)(F)F)c(C(N)=O)s3)c2cc1OC`, the inhibition is -4.22% in [20]; -2.49% in experiment [1]; -0.6% in [2]; 2.27% in experiment [3]; 1.47% in experiment [4]; 4.71% in [5]. Besides, the inhibition in experiment [6] amounted to 4.41%; in experiment [7], 4.83%; in [8], 22.1%; in [9] it was 5.55%; in experiment [10], 21.5%; in [11] it was 5.05%. Also, the inhibition came to 18.4% in experiment [12]; 5.92% in [13]; 10.3% in experiment [14]; 2.99% in experiment [15]; 7.06% in experiment [16]; 2.21% in [17]. For the same compound, the values for the inhibition in experiment [18] and in experiment [19] were 7.89% and 2.29%, respectively.
Consider `COC(=O)Nc1nc2cc(Oc3cccc(NC(=O)Nc4cc(C(F)(F)F)ccc4F)c3)ccc2[nH]1`, for which the inhibition was -0.6% in experiment [20]; 5.45% in experiment [1]; -0.15% in experiment [2]; -0.06% in [3]; -0.64% in experiment [4]; 0% in experiment [5]. The inhibition in experiment [6] stood at 1.82%; in experiment [7], 1.21%; in experiment [8], 1.49%; in experiment [9], 0.8%; in experiment [10], 1.94%; in experiment [11] it was 1.07%. Moreover, the inhibition in experiment [12] is 2.15%; in experiment [13], -0.49%; in [14], 1.36%; in experiment [15] it was 1.02%; in experiment [16] it was 1.01%; in experiment [17] it was 3.02%. The inhibition was -0.05% in [18] and 0.89% in experiment [19].
